# Results from PubChem BioAssay (Tox21).
# Inconclusive results are not listed. Entries that show only a call come without a potency. The source made the active and inactive calls. Unless noted, the call rests on the fitted dose curve; in most records, active means well fitted curve in the direction sought with a large enough effect in the repeat runs; inconclusive means weak or mixed curves; inactive means no such curve, though single readings can be large; an effect the other way counts as inactive or inconclusive.
# Legend:
# [1] = qHTS assay to identify aromatase inhibitors - cell viability counter screen (AID 743084);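 further: cells stimulated with testosterone during compound exposure; nearly all actives have a fitted effect of over 55% in size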
# [2] = target: Aryl hydrocarbon receptor (Homo sapiens) (UniProt P35869); assay: qHTS assay to identify small molecule that activate the aryl hydrocarbon receptor (AhR) signaling pathway (AID 743085);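 further: HG2L7.5c1 human HepG2 liver cells with stably integrated DRE-driven firefly reporter; series mostly up to about 70 µM; nearly all actives have a fitted effect of over 15% in size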
# Chain of Aryl hydrocarbon receptor (Homo sapiens) (P35869 whole entry, looked up): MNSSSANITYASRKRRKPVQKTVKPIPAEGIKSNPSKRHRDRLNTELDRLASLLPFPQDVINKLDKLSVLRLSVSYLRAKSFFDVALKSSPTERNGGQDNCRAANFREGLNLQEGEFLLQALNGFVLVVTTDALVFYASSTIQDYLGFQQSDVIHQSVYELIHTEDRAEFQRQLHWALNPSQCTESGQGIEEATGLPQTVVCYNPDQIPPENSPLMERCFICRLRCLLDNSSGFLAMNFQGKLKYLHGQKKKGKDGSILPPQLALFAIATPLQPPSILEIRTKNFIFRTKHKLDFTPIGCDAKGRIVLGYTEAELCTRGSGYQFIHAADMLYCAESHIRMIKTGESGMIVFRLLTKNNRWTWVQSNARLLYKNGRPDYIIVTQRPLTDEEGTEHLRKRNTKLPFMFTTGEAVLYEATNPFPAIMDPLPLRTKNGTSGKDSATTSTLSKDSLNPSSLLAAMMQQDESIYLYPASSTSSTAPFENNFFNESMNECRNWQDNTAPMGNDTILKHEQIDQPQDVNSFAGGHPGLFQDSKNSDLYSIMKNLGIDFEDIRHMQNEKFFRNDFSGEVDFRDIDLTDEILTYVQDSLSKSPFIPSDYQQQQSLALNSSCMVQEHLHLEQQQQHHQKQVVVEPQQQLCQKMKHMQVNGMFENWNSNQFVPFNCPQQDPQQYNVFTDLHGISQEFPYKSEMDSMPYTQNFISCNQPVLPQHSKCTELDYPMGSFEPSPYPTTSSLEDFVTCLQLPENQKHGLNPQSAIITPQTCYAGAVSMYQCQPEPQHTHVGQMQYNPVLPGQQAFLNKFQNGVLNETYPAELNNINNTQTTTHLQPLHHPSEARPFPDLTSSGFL
# Summary of the method: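 AhR agonist activity is inferred from enhanced light output of a DRE-controlled firefly luciferase reporter in HepG2 cells, measured with ONE-Glo following 24 h treatment at 37C.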
# [3] = qHTS assay to identify small molecule that activate the aryl hydrocarbon receptor (AhR) signaling pathway - cell viability counter screen (AID 743086);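 further: HepG2 liver cells carrying the AhR DRE luciferase reporter; series mostly up to about 70 µM; nearly all actives have a fitted effect of over 45% in size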
# Summary of the method: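 HepG2-AhR-luc (HG2L7.5c1) cells, 4000/well, treated 24 h at 37 C with compound; viability measured as CellTiter-Fluor fluorescence after 30 min in the same wells as the luciferase read.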
# [4] = target: Peroxisome proliferator-activated receptor gamma (Homo sapiens) (UniProt P37231); assay: qHTS assay to identify small molecule agonists of the peroxisome proliferator-activated receptor gamma (PPARg) signaling pathway (AID 743094; active means well fitted activation curve with a large enough effect in the signal ratio in the repeat runs, not every such curve was filed as active; the % refers to the signal ratio)
# Chain of Peroxisome proliferator-activated receptor gamma (Homo sapiens) (P37231 whole entry, looked up): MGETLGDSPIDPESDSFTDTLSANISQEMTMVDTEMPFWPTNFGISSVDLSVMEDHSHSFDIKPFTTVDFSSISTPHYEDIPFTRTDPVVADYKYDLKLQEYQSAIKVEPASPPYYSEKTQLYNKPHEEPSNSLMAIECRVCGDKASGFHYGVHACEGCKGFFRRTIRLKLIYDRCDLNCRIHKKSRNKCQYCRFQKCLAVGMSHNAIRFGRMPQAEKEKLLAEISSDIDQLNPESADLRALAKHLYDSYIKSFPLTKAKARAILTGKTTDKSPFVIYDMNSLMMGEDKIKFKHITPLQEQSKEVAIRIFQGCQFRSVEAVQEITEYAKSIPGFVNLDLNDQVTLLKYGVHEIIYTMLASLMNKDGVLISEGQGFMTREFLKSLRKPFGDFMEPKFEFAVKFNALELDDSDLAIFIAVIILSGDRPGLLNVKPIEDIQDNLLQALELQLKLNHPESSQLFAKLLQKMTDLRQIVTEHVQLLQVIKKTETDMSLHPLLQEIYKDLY
# Summary of the method: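 GeneBLAzer PPARg UAS-bla HEK293H cells carrying a stably integrated beta-lactamase reporter were pre-incubated 5 h at 37C, then exposed to compounds in DMSO for 17 h at 37C; LiveBLAzer B/G FRET substrate was added for 1 h at room temperature and fluorescence read.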
# [5] = target: Peroxisome proliferator-activated receptor gamma (Homo sapiens) (UniProt P37231); assay: qHTS assay to identify small molecule antagonists of the peroxisome proliferator-activated receptor gamma (PPARg) signaling pathway (AID 743191; calls by dose curve; further: series mostly up to about 63 µM; nearly all actives have a fitted effect of over 30% in size)
# Summary of the method: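 GeneBLAzer PPARg UAS-bla HEK293H cells, 5 h post-plating, exposed to compounds 17 h at 37C. LiveBLAzer B/G FRET substrate added for 1 h at room temperature; beta-lactamase reporter read by fluorescence intensity.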
# [6] = qHTS assay to identify small molecule antagonists of the peroxisome proliferator-activated receptor gamma (PPARg) signaling pathway - cell viability counter screen (AID 743194); further: nearly all actives have a fitted effect of over 55% in size
# Summary of the method: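 Cytotoxicity counter screen in PPARg-bla HEK293H cells, same wells as reporter assay. Compounds plus 50 nM rosiglitazone (final) for 17 h at 37 C, then viability read by CellTiter-Glo luminescence.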
# [7] = qHTS assay for small molecule agonists of the antioxidant response element (ARE) signaling pathway - cell viability counter screen (AID 743203; calls by dose curve; further: nearly all actives have a fitted effect of over 55% in size)
# Summary of the method: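 CellSensor ARE-bla HepG2 cells, 2,000 per well, rested 5 hrs at 37C/5% CO2, then exposed to compound in DMSO for 16 hrs; viability read as CellTiter-Glo luminescence after 30 min at room temperature, in the reporter wells.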
# [8] = qHTS assay for small molecule activators of the heat shock response signaling pathway - cell viability counter screen (AID 743209); further: nearly all actives have a fitted effect of over 50% in size
# Summary of the method: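 CellSensor HSE-bla HeLa cells, plated overnight at 37 C/5% CO2, were exposed to compounds in DMSO for 5 h at 37 C. Viability was then read in the same wells by CellTiter-Glo luminescence after 30 min at room temperature.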
# [9] = qHTS assay for small molecule activators of the heat shock response signaling pathway (AID 743210; active means well fitted activation curve with a large enough effect in the signal ratio in the repeat runs, with a control signal flat, not every such curve was filed as active; the % refers to the signal ratio; further: series mostly up to about 63 µM)
# Summary of the method: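 HSE-bla HeLa cells (beta-lactamase reporter under heat shock response elements), plated overnight, then exposed to compounds 5 h at 37 C; LiveBLAzer B/G FRET substrate added, 2.5 h at room temperature, fluorescence intensity read.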
# [10] = qHTS assay to identify small molecule agonists of the peroxisome proliferator-activated receptor delta (PPARd) signaling pathway - cell viability counter screen (AID 743211); further: nearly all actives have a fitted effect of over 55% in size
# Summary of the method: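 qHTS cell viability: PPARd-bla HEK293H; 17 h cpd, 37C; CellTiter-Glo, luminescence at 30 min RT.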
# [11] = target: Peroxisome proliferator-activated receptor delta (Homo sapiens) (UniProt Q03181); assay: qHTS assay to identify small molecule agonists of the peroxisome proliferator-activated receptor delta (PPARd) signaling pathway (AID 743212; calls by dose curve)
# Chain of Peroxisome proliferator-activated receptor delta (Homo sapiens) (Q03181 whole entry, looked up): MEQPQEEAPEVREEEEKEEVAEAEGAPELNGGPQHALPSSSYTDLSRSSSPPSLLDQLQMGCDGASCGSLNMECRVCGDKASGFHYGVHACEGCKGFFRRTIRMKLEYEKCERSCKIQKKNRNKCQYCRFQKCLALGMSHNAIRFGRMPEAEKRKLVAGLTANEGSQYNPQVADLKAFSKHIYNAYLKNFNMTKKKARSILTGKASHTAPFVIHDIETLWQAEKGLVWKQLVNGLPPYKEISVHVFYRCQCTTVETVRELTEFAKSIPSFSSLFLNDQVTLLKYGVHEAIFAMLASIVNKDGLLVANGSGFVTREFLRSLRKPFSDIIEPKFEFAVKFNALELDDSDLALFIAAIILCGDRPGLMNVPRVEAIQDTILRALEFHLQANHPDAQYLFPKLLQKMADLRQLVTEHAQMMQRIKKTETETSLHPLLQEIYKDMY
# Summary of the method: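 GeneBLAzer UAS-bla HEK293H cells carrying a PPARδ construct were exposed to compounds at 37 °C. Beta-lactamase activity was read by FRET fluorescence after 2 h at room temperature with LiveBLAzer B/G substrate.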
# [12] = target: Peroxisome proliferator-activated receptor delta (Homo sapiens) (UniProt Q03181); assay: qHTS assay to identify small molecule antagonists of the peroxisome proliferator-activated receptor delta (PPARd) signaling pathway (AID 743215; active means well fitted inhibition curve with a large enough effect in the signal ratio in the repeat runs, not every such curve was filed as active; the % refers to the signal ratio;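 further: cells stimulated with agonist L165041 at 300 nM final during compound exposure; series mostly up to about 62 µM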)
# Summary of the method: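 PPARd UAS-bla HEK293H cells were pre-incubated 5 h at 37 C, then given test compounds in DMSO plus agonist L165041 (300 nM final). After 17 h at 37 C, beta-lactamase FRET substrate was added; fluorescence read after 2 h at room temperature.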
# [13] = qHTS assay to identify small molecule agonists of the farnesoid-X-receptor (FXR) signaling pathway - cell viability counter screen (AID 743218); further: nearly all actives have a fitted effect of over 45% in size
# Summary of the method: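 FXR-UAS-bla HEK 293T cells, plated 5 h at 37 C, were exposed to compounds for 16 h at 37 C. CellTiter-Glo was then added to the same wells as the bla readout; luminescence read after 30 min at room temperature.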
# [14] = qHTS assay to identify small molecule antagonists of the farnesoid-X-receptor (FXR) signaling pathway - cell viability counter screen (AID 743221; active means well fitted cell-killing curve with a large enough effect in the repeat runs, not every such curve was filed as active; further: nearly all actives have a fitted effect of over 50% in size)
# Summary of the method: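 After a 5 h settling period, FXR-bla HEK 293T cells receive compound and chenodeoxycholic acid (50 uM final) and incubate 16 h at 37 C; CellTiter-Glo luminescence, read after 30 min at room temperature, reports cell viability.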
# [15] = target: Vitamin D3 receptor (Homo sapiens) (UniProt P11473); assay: qHTS assay to identify small molecule agonists of the vitamin D receptor (VDR) signaling pathway (AID 743222; calls by dose curve)
# Chain of Vitamin D3 receptor (Homo sapiens) (P11473 whole entry, looked up): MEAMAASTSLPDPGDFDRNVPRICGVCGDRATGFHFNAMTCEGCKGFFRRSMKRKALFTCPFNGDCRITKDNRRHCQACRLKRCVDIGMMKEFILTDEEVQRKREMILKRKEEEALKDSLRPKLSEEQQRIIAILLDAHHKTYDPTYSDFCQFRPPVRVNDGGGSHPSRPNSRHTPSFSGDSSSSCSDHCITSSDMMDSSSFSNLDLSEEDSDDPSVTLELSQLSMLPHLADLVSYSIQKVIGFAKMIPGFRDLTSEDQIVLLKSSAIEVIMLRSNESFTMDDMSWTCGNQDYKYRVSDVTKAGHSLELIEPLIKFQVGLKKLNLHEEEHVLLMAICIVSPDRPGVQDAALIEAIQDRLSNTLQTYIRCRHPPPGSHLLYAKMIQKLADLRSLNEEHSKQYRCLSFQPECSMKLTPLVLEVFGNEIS
# Summary of the method: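 VDR-bla cells were plated 4 h at 37C/5% CO2, then exposed to compounds in DMSO for 16 h. After LiveBLAzer B/G FRET substrate addition and 2 h at room temperature, beta-lactamase reporter fluorescence was read.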
# [16] = target: Vitamin D3 receptor (Homo sapiens) (UniProt P11473); assay: qHTS assay to identify small molecule antagonists of the vitamin D receptor (VDR) signaling pathway (AID 743223; active means well fitted inhibition curve with a large enough effect in the signal ratio in the repeat runs, not every such curve was filed as active; the % refers to the signal ratio)
# Summary of the method: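 Reporter line VDR-bla; stimulus 1alpha,25-(OH)2 vitamin D3, 3 nM final; compound co-addition, 16 h 37C/5% CO2; LiveBLAzer B/G substrate 2 h RT; fluorescence intensity.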
# [17] = qHTS assay for small molecule agonists of the antioxidant response element (ARE) signaling pathway (AID 743202; active means well fitted activation curve with a large enough effect in the signal ratio in the repeat runs, not every such curve was filed as active; the % refers to the signal ratio; further: potency means the concentration at half of the fitted maximal effect)
# Summary of the method: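 ARE-bla HepG2 cells (beta-lactamase reporter under the antioxidant response element), plated 5 hours, then exposed to compounds 16 hours at 37 C. LiveBLAzer B/G FRET substrate added for 2 hours at room temperature; fluorescence intensity read.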
# [18] = qHTS assay to identify small molecule antagonists of the peroxisome proliferator-activated receptor delta (PPARd) signaling pathway - cell viability counter screen (AID 743213); further: nearly all actives have a fitted effect of over 50% in size
# Summary of the method: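 PPARd-bla HEK293H cells (3000/well) got compound plus 300 nM L165041 agonist for 17 h at 37 C. Viability in the same wells came from CellTiter-Glo luminescence after 30 min at room temperature.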
# [19] = target: Bile acid receptor (Homo sapiens) (UniProt Q96RI1); assay: qHTS assay to identify small molecule antagonists of the farnesoid-X-receptor (FXR) signaling pathway (AID 743217; active means well fitted inhibition curve with a large enough effect in the signal ratio in the repeat runs, not every such curve was filed as active; the % refers to the signal ratio)
# Chain of Bile acid receptor (Homo sapiens) (Q96RI1 whole entry, looked up): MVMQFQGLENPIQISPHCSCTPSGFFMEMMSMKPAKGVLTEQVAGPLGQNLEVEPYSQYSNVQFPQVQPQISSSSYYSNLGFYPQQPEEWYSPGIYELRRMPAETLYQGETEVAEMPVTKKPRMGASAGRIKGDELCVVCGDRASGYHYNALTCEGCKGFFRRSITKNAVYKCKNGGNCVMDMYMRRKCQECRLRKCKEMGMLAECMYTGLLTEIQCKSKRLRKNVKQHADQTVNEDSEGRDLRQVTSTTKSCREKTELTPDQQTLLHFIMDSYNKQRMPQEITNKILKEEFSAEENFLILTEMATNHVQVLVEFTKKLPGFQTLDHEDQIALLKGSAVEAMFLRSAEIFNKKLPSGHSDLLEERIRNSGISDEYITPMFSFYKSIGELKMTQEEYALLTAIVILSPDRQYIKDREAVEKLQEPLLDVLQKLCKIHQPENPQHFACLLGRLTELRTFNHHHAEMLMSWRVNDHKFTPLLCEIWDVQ
# Summary of the method: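 FXR-UAS-bla HEK 293T cells pre-incubated 5 h at 37 °C, then exposed to compounds with chenodeoxycholic acid (50 uM final) for 16 h at 37 °C. Beta-lactamase reporter read by LiveBLAzer B/G FRET substrate fluorescence after 2 h at room temperature.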
# [20] = target: Bile acid receptor (Homo sapiens) (UniProt Q96RI1); assay: qHTS assay to identify small molecule agonists of the farnesoid-X-receptor (FXR) signaling pathway (AID 743220; active means well fitted activation curve with a large enough effect in the signal ratio in the repeat runs, not every such curve was filed as active; the % refers to the signal ratio)
# Summary of the method: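 Beta-lactamase reporter under UAS control in GeneBLAzer FXR HEK 293T cells (5000/well) measured with LiveBLAzer FRET substrate after 2 h at room temperature. Compound exposure lasted 16 h at 37C.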
Compound,Potency [1],Potency [2],Potency [3],Potency [4],Potency [5],Potency [6],Potency [7],outcome [8],outcome [9],Potency [10],Potency [11],outcome [12],Potency [13],Potency [14],outcome [15],outcome [16],Potency [17],Potency [18],outcome [19],outcome [20]
Cc1cc(C)c(C)c(O)c1,inactive,inactive,inactive,inactive,inactive,inactive,inactive,inactive,inactive,inactive,inactive,inactive,inactive,inactive,inactive,inactive,,,,
Cc1c(N=C=O)cccc1N=C=O,inactive,inactive,inactive,inactive,inactive,inactive,inactive,,inactive,inactive,,,inactive,inactive,inactive,inactive,inactive,inactive,,
CCC(=O)O[C@@H]1C[C@H]2CC[C@]1(C)C2(C)C,inactive,inactive,inactive,inactive,,inactive,inactive,inactive,inactive,inactive,inactive,inactive,,,inactive,,inactive,inactive,,
COC(=O)/C=C/C(C)=C\C=C\C(C)=C\C=C\C=C(C)\C=C\C=C(C)\C=C\C(=O)O,inactive,inactive,inactive,inactive,,inactive,inactive,inactive,inactive,inactive,inactive,,inactive,inactive,inactive,inactive,,inactive,inactive,inactive
CCCCOC(=O)C(C)Oc1ccc(Oc2ccc(C(F)(F)F)cn2)cc1 (stereo not given),inactive,inactive,inactive,inactive,,inactive,inactive,inactive,inactive,inactive,inactive,inactive,inactive,inactive,,inactive,,inactive,inactive,inactive
C=Cc1ccc(C=C)cc1,inactive,inactive,inactive,inactive,inactive,,inactive,,inactive,inactive,inactive,inactive,,inactive,inactive,,inactive,inactive,inactive,inactive
Cc1c(Cl)cccc1Nc1ccccc1C(=O)O,inactive,inactive,inactive,inactive,,inactive,inactive,,inactive,inactive,,,inactive,inactive,,,26.6 µM (active),inactive,inactive,inactive
CC1(C)CC(=O)CC(C)(C)N1,inactive,inactive,inactive,inactive,inactive,,inactive,inactive,inactive,inactive,inactive,inactive,inactive,inactive,inactive,,inactive,,,
Clc1cc(Cl)c2c(c1)N=C1CCCCCN1C2,inactive,inactive,inactive,inactive,,inactive,inactive,inactive,inactive,inactive,inactive,,inactive,inactive,inactive,inactive,inactive,,inactive,inactive
CC(=O)c1ccc(Cl)c(Cl)c1Cl,inactive,inactive,inactive,inactive,,inactive,inactive,inactive,inactive,inactive,,,inactive,inactive,inactive,inactive,inactive,inactive,,
Cc1ccc(NC=O)c(C)c1,inactive,inactive,inactive,inactive,,inactive,inactive,,inactive,,inactive,inactive,inactive,inactive,inactive,inactive,inactive,inactive,inactive,inactive
O=C(O)COCC(=O)O,inactive,inactive,inactive,inactive,,inactive,inactive,,inactive,inactive,,,inactive,inactive,inactive,inactive,inactive,inactive,inactive,inactive
CCC(CC)C(=O)O,inactive,inactive,inactive,inactive,,inactive,inactive,inactive,inactive,inactive,inactive,inactive,inactive,inactive,inactive,inactive,inactive,inactive,,
C[C@H](CN1CCCC1)C(=O)c1ccc(C(F)(F)F)cc1,inactive,inactive,inactive,inactive,,inactive,inactive,inactive,inactive,,inactive,inactive,inactive,,inactive,,,,inactive,inactive
